Data on 40 molecules can be found in PubChem BioAssay (NCATS).

Results filed as inconclusive are left out. Active and inactive are the calls of the source. Calls follow the shape of the dose curve; as a rule, active = well fitted inhibition curve with a large enough effect; inconclusive = small, poorly fitted or top-dose-only effect; inactive = flat fitted curve, though single readings scatter.
% is scaled to controls: 0 for no effect and ±100 for the full control effect.

A short description of the assay: qHTS to identify inhibitors of the type 1 interferon - major histocompatibility complex class I in skeletal muscle: primary screen against the NCATS Pharmaceutical Collection (AID 1347407). Particulars: human skeletal muscle cells, IFN-b-induced MHC-I HiBiT luminescence, 24 h; series mostly up to 45.9 µM. An excerpt: Assay Submitter (PI): Travis B. Kinder Ph.D. & James Inglese Ph.D.
Assay Development and Screening Technology Laboratory (ADST)
National Center for Advancing Translational Sciences (NCATS), Rockville, MD
National Institute of Health (NIH), Bethesda, Maryland
Idiopathic inflammatory myopathies, collectively referred to as myositis, are a group of rare autoimmune diseases characterized by skeletal muscle inflammation, weakness, and usually accompanied by systemic pathologies of the skin, lungs, or vasculature. Current immunosuppressive therapies and glucocorticoids are often not curative and are accompanied by harsh side effects, especially in children with juvenile myositis. We initiated a drug repurposing and development program to identify more targeted, less toxic therapeutics to treat myositis. Although its cause is not known, muscle from a subset of patients have an abundance of the inflammatory type 1 interferon (IFN) and a down-stream product major histocompatibility complex class I (MHC class I), which are both thought to contribute to damage and weakness. We conducted quantitative high throughput screening on 6,576 compounds (4,679 unique) through a series of cell-based assays to identify those that inhibit the IFN-stimulated expression of MHC class I in muscle precursor cells (myoblasts). The compound identification and evaluation strategy utilized a primary screen with reporter-tagged MHC class I in genome-engineered myoblasts, ATP content counter screen for viability, HLA-ABC immunofluorescence secondary screen, and HLA-B RT-qPCR tertiary screen.
The primary screen utilized CRISPR/Cas9 genome-engineering of immortalized human myoblasts, C25cl48, where a pro-luminescent reporter HiBit was fused to the C-terminus of endogenous MHC class I allele HLA-B*08:01 (HLA-B HiBit myoblasts). HiBit is an 11 amino acid fragment of NanoLuc luminescent reporter (Promega Corporation), and when complexed to the larger LgBit fragment, the reconstituted enzyme produces light in the presence of furimazine substrate (Schwinn et al., 2018). Briefly, HLA-B HiBit myoblasts were plated into 1536-well plates, treated with 4.0 ng/ml human IFN-beta and 2,816 compounds from the NCATS Pharmaceutical Collection (NPC) that contains all drugs approved in the US, EU, and Japan (Huang et al., 2011) in an 8-point, 1:5 titration with a high final concentration of 46 uM. After 24 hrs of treatment, cells were assayed by Nano-Glo HiBiT Lytic Detection System (Promega) and luminescence measured by a ViewLux 1430 Ultra HTS (Perkin Elmer).
Huang R, Southall N, Wang Y, Yasgar A, Shinn P, Jadhav A, Nguyen D-T, Austin CP. 2011. The NCGC pharmaceutical collection: a comprehensive resource of clinically approved drugs enabling repurposing and chemical genomics. Sci Transl Med 3:80ps16. doi:10.1126/scitranslmed.3001862
Schwinn MK, Machleidt T, Zimmerman K, Eggers CT, Dixon AS, Hurst R, Hall MP, Encell LP, Binkowski BF, Wood K V. 2018. CRISPR-Mediated Tagging of Endogenous Proteins with a Luminescent Peptide. ACS Chem Biol 13:467-474. doi:10.1021/acschembio.7b00549
PROTOCOL TABLE (as described by Inglese et al., 2007)
SEQUENCE No. (e.g., 1, 2, 3, etc.); […] (e.g., Cells, Incubation, Reagent, etc.); VALUE; DESCRIPTION
1a; Cells; 5 uL; Use a Multidrop Combi (Thermo Scientific) to seed 350 cells/well into nine Greiner 1536 well white/solid bottom, high base, TC plates in 5 ul/well of iHSKM growth medium (GM) without dexamethasone into columns 1+2. Add metal lids with gas-exchange holes
1b; Cells; 5 uL; Use a Multidrop Combi (Thermo Scientific) to seed 350 cells/well into nine Greiner 1536 well white/solid bottom, high base, TC plates in 5 ul/well of iHSKM GM without dexamethasone + 4 ng/ml IFN-b into columns 3 - 48. Add metal lids with gas-exchange holes
2; Incubate; 1 hr; Incubate at 37 C, 5% CO2, 95% RH
[…]
In the case of `NNC(=O)CP(=O)(c1ccccc1)c1ccccc1`, the molecule was classed as inactive.

As for `CCOC(=O)[C@H](CCc1ccccc1)N[C@@H](C)C(=O)N1CCC[C@H]1C(=O)O`, the call was inactive.

As for `O=C(O)c1ccc(OCCCOc2ccc(C(=O)O)cc2)cc1`, the molecule was called inactive.

Regarding `CC(C)CCOC(=O)c1ccc(N(C)C)cc1`, the result was inactive.

In the case of `Cc1ccsc1C(=CCCN1CCC[C@@H](C(=O)O)C1)c1sccc1C`, the call was inactive.

In the case of `Nc1ncnc2c1ncn2[C@@H]1O[C@H](COP(=O)(O)O)[C@@H](O)[C@H]1O`, the result was inactive.

Take `Cc1ccc2c(c1)c1c3n2CCNC3CCC1` (stereo not given): the call was inactive.

`CC(=O)NS(=O)(=O)c1ccc(N)cc1`: the call was inactive.

With `CC(CSC(=O)c1ccccc1)C(=O)N1C[C@@H](Sc2ccccc2)C[C@H]1C(=O)O` (stereo not given in full), the outcome was inactive.

Turning to `CCCCCC(N)=O`, the molecule was called inactive.

`Cc1c(Cn2ccnc2)c2ccccc2n1CCC(=O)O`: the molecule was classed as inactive.

As for `Nc1c2c(nc3c1CCC3)CCCC2`, the result was inactive.

`CCOc1ccc(C(=O)OCCN(CC)CC)cc1`: the molecule was classed as inactive.

`COCC(=O)Nc1c(I)c(C(=O)NCC(O)CO)c(I)c(C(=O)N(C)CC(O)CO)c1I` (stereo not given): the result was inactive.

For the molecule `C/C(=C(\CCO)SS/C(CCO)=C(\C)N(C=O)Cc1cnc(C)nc1N)N(C=O)Cc1cnc(C)nc1N`, the call was inactive.

For the molecule `CCCCCCCCCCCCCCCCCCO`, the molecule was called inactive.

`CCOC(=O)OC(C)OC(=O)[C@@H]1N2C(=O)[C@@H](NC(=O)[C@H](N)c3ccccc3)[C@H]2SC1(C)C` (stereo not given in full): the call was inactive.

As for `O=C(NCCCN1CCOCC1)c1ccc(Cl)cc1`, the result was inactive.

Turning to `CCOc1ccccc1O[C@H](c1ccccc1)[C@H]1CNCCO1`, the call was inactive.

`CN[C@@H]1[C@@H](O)[C@@H](O[C@@H]2[C@H](O)[C@H](O[C@H]3OC(CN)=CC[C@H]3N)[C@@H](N)C[C@H]2N)OCC1(C)O` (stereo not given in full): the result was inactive.

For the molecule `Nc1ccncc1N`, the molecule was called inactive.

Take `C[C@@H](c1ncncc1F)C(O)(Cn1cncn1)c1ccc(F)cc1F` (stereo not given in full): the outcome was inactive.

Regarding `Nc1ccc(S(=O)(=O)c2ccc(N)cc2)cc1`, the molecule was classed as inactive.

`CN1C(=O)CC(c2ccccc2)C1=O` (stereo not given): the molecule was classed as inactive.

`CN/C(=C\[N+](=O)[O-])NCCSCc1csc(CN(C)C)n1`: the molecule was classed as inactive.

Take `C[N+]1(C)CCCC(OC(=O)C(O)(c2ccccc2)c2ccccc2)C1` (stereo not given): the outcome was inactive.

Take `C[N+](C)(C)CC[N+]1(C)Cc2c(Cl)c(Cl)c(Cl)c(Cl)c2C1`: the result was inactive.

Regarding `CC(=O)OC[C@H]1O[C@@](COC(C)=O)(O[C@H]2O[C@H](COC(C)=O)[C@@H](OC(C)=O)[C@H](OC(C)=O)[C@H]2OC(C)=O)[C@@H](OC(C)=O)[C@@H]1OC(C)=O`, the call was inactive.

As to `Cc1cccc(Nc2ccccc2C(=O)O)c1C`, the molecule was classed as inactive.

For `NS(=O)(=O)c1cc(-c2nn[nH]n2)c(NCc2cccs2)cc1Cl`, the result was inactive.

In the case of `O=C(CN1CCNCC1)NC1CCCCC1`, the molecule was classed as inactive.

For `Cn1c(=O)c2c(ncn2CCO)n(C)c1=O`, the molecule was called inactive.

Regarding `CNCc1ccccc1`, the molecule was called inactive.

As to `O=C1c2cccc(O)c2C(=O)c2c(O)cccc21`, the outcome was inactive.

Regarding `NC(N)=NCCN1CCCCCCC1`, the activity change, negative = inhibition was -12.2% [at 0.727 µM] (inactive).

Regarding `CN1CC(=O)NC1=N`, the result was inactive.

In the case of `CC(=O)Nc1cccc(O)c1`, the result was inactive.

`CN[C@@H]1[C@H](O)[C@H](NC)[C@H]2O[C@@]3(O)C(=O)C[C@@H](C)O[C@H]3O[C@@H]2[C@H]1O`: the result was inactive.

On to `Nc1ccc(C(=O)Oc2ccccc2)c(O)c1`, for which the outcome was inactive.

With `CCCCCCCCCCCCCCCCC(C(=O)O)C(O)(CC(=O)O)C(=O)O` (stereo not given), the result was inactive.
